Source: PubChem
This is a sample that favours compounds with a hit; in the whole collection about 7.3% have one here.
Tau FP inhib: blocks human tau fibril formation measured by polarization. P10636. Potency, µM (top dose mostly 57.7 µM), without a hit: at the top dose activity, negative = inhibition, hits mostly inhibitors. 280,000 tested, 0.39% active. K18 P301L tau heparin fibrillization, Alexa594 FP, 6 h; also: nearly all actives have a fitted effect of over 55% in size
Target sequence (P10636 561-689 P618L limits assumed): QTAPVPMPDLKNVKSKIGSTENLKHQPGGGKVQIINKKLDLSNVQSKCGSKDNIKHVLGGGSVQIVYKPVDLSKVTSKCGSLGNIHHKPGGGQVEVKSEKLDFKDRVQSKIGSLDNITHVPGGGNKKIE
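K18 P301L tau (15 uM unlabeled/0.24 uM Alexa 594-labeled, final) + compound + heparin 20 uM final; 100 mM NaOAc pH 7; 6 hr 37 C; ThT 30 uM final added, 1 hr RT; FP ex 555/em 632 nm.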
RORg inh: inhibitors of mouse ROR gamma transcriptional activity; P51450; Drosophila S2 Gal4-RORgamma UAS-luciferase reporter, 20 h; Potency, µM (highest dose often 53.6 µM), inactives show at the highest dose activity change, negative = inhibition, hits mostly inhibitors; 310,000 tested, 5.4% active; also: nearly all actives have a fitted effect of over 60% in size
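ROR gamma transcriptional activity was tracked as Gal4-UAS luciferase output in stably transfected Drosophila Schneider cells, with compound added 1 hr before 700 uM copper sulfate induction and a 20 hr ambient-temperature incubation.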
Tau fibril ThT: blocks human tau fibril formation measured by thioflavin T | P10636 | recombinant tau K18 P301L, heparin-induced fibrillization, ThT fluorescence | Potency, µM (series often up to 57.4 µM), without a hit: at the top dose activity, negative = inhibition, usual class: inhibitors | 270,000 tested, 2.1% active | AID 1460; also: nearly all actives have a fitted effect of over 55% in size
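Fibril formation assay: tau K18 P301L at 15 uM with trace Alexa 594 label, heparin inducer 20 uM, pH 7 sodium acetate buffer, 37 C for 6 hr; endpoint ThT signal.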
VP16 counter: inhibits Gal4-VP16 luciferase reporter, ROR gamma counter-screen | Drosophila S2 Gal4-VP16 UAS-luciferase, luminescence, 20 h | Potency, µM (top dose mostly 53.6 µM), for the others: top-dose activity, negative = inhibition, usual class: inhibitors | 310,000 tested, 3.5% active | AID 2546;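 also: Gal4-VP16 expression switched on by copper sulfate through the metallothionein promoter; nearly all actives have a fitted effect of over 50% in size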
Tau fluor cs: counter-screen for tau fibril formation inhibitors; tau K18 P301L Alexa594 fluorescence, heparin fibrillization; Potency, µM (series often up to 57.7 µM), for inactives: at the highest dose activity change, negative = decrease; 280,000 tested, 0.93% active; AID 1463; also: nearly all actives have a fitted effect of over 55% in size
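Human tau K18 P301L (15 uM unlabeled, 0.24 uM Alexa 594-labeled) in 100 mM sodium acetate pH 7 with 20 uM heparin, 6 hr at 37 C. ThT 30 uM added, 1 hr ambient; Alexa 594 FP and total fluorescence read at 555/632 nm.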
Numbers without * were called inactive; [ ] = dose if it differs, or a comment. Calls follow the shape of the dose curve; as a rule, active = well fitted curve in the direction sought with a large enough effect; inconclusive = small, poorly fitted or top-dose-only effect, or another doubt; inactive = no such curve, though single readings can be large; an effect the other way counts as inactive or inconclusive. % is scaled to controls: 0 for no effect and ±100 for the full control effect; potency is read from the fitted curve at half-maximal effect.

Results for COC(=O)Cc1ccc(NC(=S)NCc2ccccc2Cl)cc1 ?
Tau FP inhib: -6.7%; RORg inh: inconclusive; Tau fibril ThT: -4.6%; VP16 counter: inconclusive; Tau fluor cs: -19.5%

What do the screens show for `O=C(Nc1nnc(C2=COCCO2)o1)c1ccc([N+](=O)[O-])cc1`?
RORg inh: 1.12µM*; VP16 counter: 0.891µM*

Results for CC(C)c1ccc(C2=CC(c3cccc(Cl)c3)n3c(nc4ccccc43)N2)cc1 (configuration not stated) ?
Tau FP inhib: -6.1%; Tau fibril ThT: 0.8%; Tau fluor cs: 4.4%

How did COc1cccc(NC(=S)N/N=C2/CCCCc3ccccc32)c1 do in these assays?
Tau FP inhib: 17.4%; RORg inh: 3.55µM*; Tau fibril ThT: -14.7%; VP16 counter: 5.01µM*; Tau fluor cs: -28.2%

How did COc1cccc(/C=N/Nc2ncnc3scc(-c4ccccc4)c23)c1O do in these assays?
Tau FP inhib: inconclusive; RORg inh: 2.82µM*; Tau fibril ThT: -2.4%; VP16 counter: 12.6µM*; Tau fluor cs: inconclusive

What do the screens show for `COc1ccccc1OC(=O)c1cc2ccccc2oc1=O`?
RORg inh: 0.4%; VP16 counter: 5.0%

Results for Cc1ccc(Nc2cc(C)nc(-n3nc(C)cc3C)n2)cc1 ?
Tau FP inhib: -0.8%; Tau fibril ThT: -10.8%; Tau fluor cs: -13.8%

What do the screens show for `Cc1cc(C)cc(OC(=O)CS(=O)c2ccc(C(F)(F)F)cc2[N+](=O)[O-])c1` (configuration not stated)?
Tau FP inhib: inconclusive; RORg inh: inconclusive; Tau fibril ThT: 12.6µM*; VP16 counter: inconclusive; Tau fluor cs: inconclusive

How did Cc1ccc(C(C)C)c(OCC(=O)Nc2ccccc2N2CCN(C)CC2)c1 do in these assays?
Tau FP inhib: -2.5%; RORg inh: inconclusive; Tau fibril ThT: -17.5%; VP16 counter: 12.6µM*; Tau fluor cs: -10.7%

How did CCOc1ccc(N(C)S(=O)(=O)c2ccc3c(c2)C(C)(C)C(=O)N3C)cc1 do in these assays?
Tau FP inhib: 0.0%; Tau fibril ThT: 10.4%; Tau fluor cs: 0.3%

What do the screens show for `CC(C)(C)c1ccc(S(=O)(=O)N2CCN(CCC#N)CC2)cc1`?
Tau FP inhib: -8.7%; RORg inh: inconclusive; Tau fibril ThT: -4.2%; VP16 counter: 0.6%; Tau fluor cs: -7.3%

How did O=S(=O)(NCc1ccc(F)cc1)c1ccc2[nH]c3c(c2c1)CCCC3 do in these assays?
Tau FP inhib: 9.9%; Tau fibril ThT: -5.3%; Tau fluor cs: 12.6µM*[quencher]

What do the screens show for `Cc1ccc(CNC(=O)C2CCCN(c3nn4c(=O)cc(C)nc4s3)C2)cc1` (configuration not stated)?
Tau FP inhib: -1.5%; RORg inh: -6.8%; Tau fibril ThT: -3.8%; VP16 counter: -0.3%; Tau fluor cs: -4.1%

What do the screens show for `COCc1cc(O)c(O)c(O)c1-c1c(COC)cc(O)c(O)c1O`?
Tau FP inhib: 6.31µM*; RORg inh: -39.8%; Tau fibril ThT: 3.16µM*; VP16 counter: -18.5%; Tau fluor cs: inconclusive

How did COc1cc(OC)c(NS(=O)(=O)c2cc3c(cc2C)NC(=O)CO3)cc1Cl do in these assays?
Tau FP inhib: 6.8%; Tau fibril ThT: 2.4%; Tau fluor cs: -2.4%

How did N#Cc1c(NCc2ccccc2)ccnc1NCc1cccnc1 do in these assays?
Tau FP inhib: -6.2%; RORg inh: inconclusive; Tau fibril ThT: -16.5%; VP16 counter: 10µM*; Tau fluor cs: -15.9%

Results for CCCn1c(SCC(=O)NC2CC2)nnc1-c1cccs1 ?
RORg inh: 0.8%; VP16 counter: -0.2%

What do the screens show for `O=C(NCCCN1CCCCC1)C1CCC(CNS(=O)(=O)c2cccc3nsnc23)CC1` (configuration not stated)?
RORg inh: 15.4%; VP16 counter: -3.6%

What do the screens show for `Oc1ccc2ccccc2c1/C=N/n1cnnc1`?
Tau FP inhib: 4.6%; RORg inh: -6.3%; Tau fibril ThT: inconclusive; VP16 counter: 1.7%; Tau fluor cs: -12.8%
